Laboratory results reported in paper PMC5540273 (PLoS ONE, 2017).

Tests used:
Conditions in all cases: concentration: 1 μM, replicates: in singlicate; n = 1
TNNI3K = tested on: TNNI3K
TRKA = tested on: T1, TRKA
T1 construct: gene NTRK1

TRKB = tested on: TRKB
TRKC = tested on: T2, TRKC
T2 construct: gene NTRK3

TRPM6 = tested on: TRPM6
TSSK1B = tested on: TSSK1B
TSSK3 = tested on: TSSK3
TTK = tested on: TTK
TXK = tested on: TXK
[1] = tested on: TYK2(JH1domain-catalytic)
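Note: KINOMEscan kinase panel screen.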

Row | SMILES | %Inh (TNNI3K) | %Inh (TRKA) | %Inh (TRKB) | %Inh (TRKC) | %Inh (TRPM6) | %Inh (TSSK1B) | %Inh (TSSK3) | %Inh (TTK) | %Inh (TXK) | %Inh [1]
1 | COc1cccc(-c2nc(-c3ccccc3)[nH]c2-c2ccncc2)c1 [SB-610250] | 0% | 0% | 0% | 22% | 10% | 10% | 4% | 16% | 14% | 18%
2 | O=C(Nc1n[nH]c2nc(-c3ccccc3O)ccc12)C1CC1 [SB-711880] | 0% | 49% | 17% | 16% | 0% | 0% | 0% | 18% | 0% | 0%
3 | CSc1ccc(NC2=C(c3ccc(Cl)cc3)C(=O)NC2=O)cc1 [SB-317658] | 2% | 5% | 0% | 0% | 0% | 3% | 0% | 6% | 23% | 0%
4 | COc1ccc(NC(=O)c2ccoc2)cc1-c1ccc(C(=O)NCC2CC2)cc1 [GW810437] | 1% | 15% | 26% | 21% | 0% | 0% | 32% | 0% | 0% | 61%
5 | Cc1cc(-c2ccnc(Nc3cccc(C#N)c3)n2)cc(C)c1O [GSK1440913] | 25% | 78% | 9% | 39% | 0% | 5% | 7% | 54% | 35% | 60%
6 | Cc1cc(-c2c(-c3ccc(F)cc3)ncn2CCCN2CCOCC2)nc(N)n1 [SB-222517] | 0% | 0% | 0% | 0% | 15% | 0% | 0% | 48% | 14% | 0%
7 | Nc1ncc(-c2ccc3nccc(-c4ccncc4)c3c2)cc1S(=O)(=O)N1CCCCC1 [GSK1693850] | 1% | 99% | 0% | 0% | 0% | 0% | 7% | 21% | 0% | 4%
8 | Nc1ncc(-c2cn[nH]c2)c2scc(-c3ccc4c(c3)CCN4C(=O)Cc3ccccc3)c12 [GSK2593067] | 0% | 96.8% | 63% | 70% | 16% | 3% | 20% | 1% | 30% | 10%
9 | CCn1cnc2c(NCc3ccccc3)ncnc21 [SKF-96418] | 0% | 0% | 0% | 11% | 15% | 0% | 0% | 16% | 2% | 0%
10 | Cc1ccc(NC(=O)c2cccc(N3CCCCC3)c2)cc1-c1ccc(C(=O)NCC2CC2)cc1 [GSK1917008] | 28% | 0% | 0% | 0% | 23% | 28% | 10% | 11% | 7% | 16%
